Experimental findings from PubChem BioAssay AID485346 (Sanford-Burnham Center for Chemical Genomics, 2010) are described below.

Out of some 330,000 compounds screened, about 10,000 (3%) were called active.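 How the source made its calls: active means inhibition of at least 50% at 8 µM in the primary screen; inactive means the rest.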 The sample as a whole holds a higher share of actives than the screen did.

For orientation: inhibition means the relative decrease from the control value, in per cent.

Chain of Protein Mdm4 (Homo sapiens) + E3 ubiquitin-protein ligase Mdm2 (Homo sapiens) (O15151 whole entry, looked up): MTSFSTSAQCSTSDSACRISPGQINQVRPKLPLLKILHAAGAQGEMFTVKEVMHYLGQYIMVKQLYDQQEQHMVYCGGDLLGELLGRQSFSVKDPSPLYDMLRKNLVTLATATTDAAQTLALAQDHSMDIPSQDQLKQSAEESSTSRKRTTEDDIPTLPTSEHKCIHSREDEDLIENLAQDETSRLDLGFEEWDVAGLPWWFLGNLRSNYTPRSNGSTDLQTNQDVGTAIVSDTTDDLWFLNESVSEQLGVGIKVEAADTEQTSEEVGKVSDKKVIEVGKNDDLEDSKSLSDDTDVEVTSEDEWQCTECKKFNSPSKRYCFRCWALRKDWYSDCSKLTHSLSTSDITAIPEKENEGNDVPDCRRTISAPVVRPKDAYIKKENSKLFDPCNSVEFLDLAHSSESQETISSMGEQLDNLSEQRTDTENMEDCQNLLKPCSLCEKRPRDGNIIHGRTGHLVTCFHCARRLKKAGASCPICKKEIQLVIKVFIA
Chain of Protein Mdm4 (Homo sapiens) + E3 ubiquitin-protein ligase Mdm2 (Homo sapiens) (Q00987 whole entry, looked up): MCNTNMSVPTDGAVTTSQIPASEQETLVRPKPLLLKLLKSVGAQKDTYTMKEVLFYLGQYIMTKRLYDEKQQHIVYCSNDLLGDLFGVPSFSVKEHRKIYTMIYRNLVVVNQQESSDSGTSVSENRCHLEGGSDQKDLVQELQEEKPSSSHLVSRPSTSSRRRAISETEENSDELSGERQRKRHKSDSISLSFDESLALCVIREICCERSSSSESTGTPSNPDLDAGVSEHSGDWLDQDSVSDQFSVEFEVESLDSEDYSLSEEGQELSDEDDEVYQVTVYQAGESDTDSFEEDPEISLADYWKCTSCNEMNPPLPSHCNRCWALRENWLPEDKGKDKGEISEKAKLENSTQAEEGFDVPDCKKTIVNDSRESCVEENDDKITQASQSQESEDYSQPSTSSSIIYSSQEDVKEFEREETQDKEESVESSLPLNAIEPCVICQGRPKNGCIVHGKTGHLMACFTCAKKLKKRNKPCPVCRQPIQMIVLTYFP

This test has as its target Protein Mdm4 (Homo sapiens) + E3 ubiquitin-protein ligase Mdm2 (Homo sapiens) (UniProt O15151+Q00987). In words: disruptors of Mdm2/MdmX RING complex – cell-based, luminescence, split luciferase, SaOS-2, uHTS, primary screen (AID 485346). As to conditions: SaOS-2 split-luciferase Mdm2/MdmX complementation, at 8 µM, stronger effect = higher value.
Regarding `Cn1cc(/C=C/c2nc3ccccc3c(=O)n2-c2cccc([N+](=O)[O-])c2)c2ccccc21`, the inhibition is 72.2% (active). `COc1cc(OC)c(OC)cc1/C=N/Nc1ncnc2c1[nH]c1ccc(C)cc12`: the inhibition is 78.4% (active). Next, `CCC1CCCCN1CCCNC(=O)C1CCC(Cn2c(=O)[nH]c3ccccc3c2=O)CC1` (stereo unspecified): -28.9% (inactive); `O=C(Nc1nnc(-c2ccco2)o1)c1ccc(S(=O)(=O)N2CCOCC2)cc1`: -9.19% (inactive); `COc1ccc(C2=NN(C(=O)c3cccnc3)C(c3ccccc3)C2)cc1` (stereo unspecified): 19.9% (inactive). For `Cc1cc(C)c2nc(N(CCN(C)C)C(=O)/C=C/c3cccs3)sc2c1`, the inhibition is 47.5% (inactive).

Regarding `O=C(O)CCCN1C(=O)c2ccccc2Sc2ncccc21`, the inhibition is -8.61% (inactive).

With `COc1ccccc1N1CCN(/N=C/c2ccc(O)cc2O)CC1`, the inhibition is 16.1% (inactive). For `COc1ccc(-c2cn[nH]c2-c2ccc(OC)cc2)cc1`, the inhibition is 63.5% (active). For the molecule `CN(Cc1cccs1)C(=O)Cc1c[nH]c2ccccc12`, the inhibition is -16.7% (inactive). Consider `O=C(Nc1ccccc1Cc1ccccc1)c1ccc2c(c1)SC1=NS(=O)(=O)CCN12`, for which the inhibition is 20.2% (inactive). As to `CCn1c(CSCc2c(Cl)cccc2Cl)n[nH]c1=S`, the inhibition was 7.91% (inactive). For the molecule `CN1CCc2ccccc2C1Cc1ccccc1NC(=O)c1sc2ccccc2c1Cl` (stereo unspecified), the inhibition is 12.4% (inactive). On to `Cc1cc(NC(=O)/C=C/C(=O)N(c2ccccc2C)C(C(=O)NC2CCCC2)c2ccc(F)cc2)no1` (stereo unspecified), for which the inhibition is 63.1% (active). For `Cc1cccc(Nc2nc(-c3ccccc3)cs2)n1`, the inhibition was -222% (inactive). Next, `O=C(CC1C(=O)NCCN1CC(c1ccccc1)c1ccccc1)NCC1CCOCC1` (stereo unspecified): 15.7% (inactive).

Take `CC(C)C1C2=C(CC(C)(C)CC2=O)ON1c1ccccc1` (stereo unspecified): the inhibition was 16.1% (inactive). Next, `CCN(C(=O)COC(=O)CCOc1cccc(C)c1)c1c(N)n(Cc2ccccc2)c(=O)[nH]c1=O`: -15.7% (inactive); `O=C(CN1CCN(C2CCCCC2)CC1)Nc1ccccc1N1CCCCC1`: 20% (inactive).

Regarding `Cc1ccc(S(=O)(=O)NCC(=O)Nc2ccc3c(c2)OCCO3)cc1`, the inhibition is 10% (inactive).

Consider `Cc1ccc(-n2ncc3c2CCCC3NC(=O)c2cnccn2)cc1C` (stereo unspecified), for which the inhibition was 9.66% (inactive).

`Cc1cc(C)cc(OCC(=O)Nc2cc(NC(=O)COc3cc(C)cc(C)c3)cc(C(=O)O)c2)c1`: the inhibition is 5.1% (inactive). As for `Cc1nnc2n1N=C(c1ccccc1)CS2`, the inhibition was 17.5% (inactive). Turning to `COCCCC1CCN(C(=O)C2CCC(=O)N(C3CCCCCC3)C2)CC1` (stereo unspecified), the inhibition is 27.9% (inactive). Regarding `O=C(N/N=C/c1cccnc1)c1ccc(NC(=O)c2ccc(F)cc2)cc1`, the inhibition is -2.66% (inactive). Take `COCCN1C(=O)N(c2ccc(Cl)cc2)C(=O)C1CC(=O)Nc1cc(OC)cc(OC)c1` (stereo unspecified): the inhibition was 22.4% (inactive). Consider `C/C(=N\N=C(N)N)c1ccc(Cl)cc1`, for which the inhibition is 52% (active). Regarding `Cc1cc(C)nc(N/N=C/c2c(C)oc3ccccc23)n1`, the inhibition was 33.3% (inactive). For `COc1ccc(S(=O)(=O)N2CCCC2CNC(=O)C(=O)NC2CC2)cc1` (stereo unspecified) the value was 5.26% (inactive); for `CN1C(=O)C2(OCCCO2)c2cc(Cl)ccc21`, 2.45% (inactive). For `COc1c(C)c2c(c(O)c1C/C=C(\C)CCC(=O)O)C(=O)OC2` the value was 97.1% (active). For `COc1ccc(S(=O)(=O)N2CCN(CC(=O)NCC3(N4CCOCC4)CCCCC3)CC2)cc1` the value was -0.077% (inactive); for `CCOc1ccc(CNC(=O)C2CCCN(c3nnc(C)c4c(C)n(-c5ccccc5)nc34)C2)cc1` (stereo unspecified), 4.48% (inactive); for `Clc1cccc(Cl)c1OCCOCCNCc1ccccc1`, 89.2% (active). On to `C/C=C/C=C/C(=O)OCC(=O)Nc1ccc(Cl)cc1`, for which the inhibition was 23.8% (inactive).

As for `COc1cccc2sc3cc(NCC[C@@H]4CCCN4C)ccc3c(=O)c12`, the inhibition is -8.67% (inactive). As to `COC(=O)c1ccc(C2CC(=O)Nc3cc(OC)c(OC)cc32)cc1` (stereo unspecified), the inhibition was 7.38% (inactive). In the case of `Cc1cccc(N(C)C(=O)c2cc3c(=O)[nH]c4ccc(C)cc4c3s2)c1`, the inhibition is 60.9% (active). Next, `O=C1N[C@@H](c2ccccc2)COC(=O)[C@H](Cc2ccc(F)cc2)C/C=C\C[C@@H]1CC(=O)N(CCO)Cc1ccccc1`: 9.71% (inactive). On to `Cn1c(Nc2cccc(Cl)c2)nc2ccccc21`, for which the inhibition is -18.1% (inactive). As for `S=c1[nH]c(-c2cccs2)cn1-c1ccccc1`, the inhibition is -16.2% (inactive). With `CNC(=S)N/N=C/c1ccc(N2CCOCC2)s1`, the inhibition was -16.1% (inactive).

Consider `CC(C)Oc1c(Br)cc(Br)cc1/C=N/NC(N)=S`, for which the inhibition was 57.4% (active). Next, `COCCN1C(=O)N[C@@H](c2ccccc2)C(C(=O)OC)=C1C`: -16.5% (inactive); `COC(=O)CCC(=O)N1CCCC(CO)(Cc2ccccc2)C1` (stereo unspecified): -73.8% (inactive); `CC1O[C@@H](OC2C(O)C(C)O[C@H](OC(=O)[C@]34CCC(C)(C)C[C@H]3C3=CCC5[C@@]6(C)CC(O)C(O[C@@H]7OC(CO)C(O)[C@@H](O)[C@@H]7O)[C@@](C)(C(=O)O)C6CC[C@@]5(C)[C@]3(CO)CC4)C2O[C@H]2OC(C)[C@@H](O[C@@H]3OCC(O[C@@H]4OC(CO)C(O)[C@H](O)C4O)[C@@H](O)[C@@H]3O)[C@H](O)C2O)C(O)C(O)C1O` (stereo partly specified): -20.6% (inactive). Turning to `COc1ccc2nc(NC(=O)NC3CCCCC3)sc2c1`, the inhibition was -142% (inactive). For `COC(=O)c1sc(-c2ccc(C(C)(C)C)cc2)cc1NC(=O)/C=C/C(=O)O`, the inhibition was 59.5% (active).

On to `CC1CCN(C(=O)c2ccc(S(=O)(=O)Cc3cc(F)ccc3F)c([N+](=O)[O-])c2)CC1`, for which the inhibition is 68.4% (active). `Cc1nc2nc(SCC(=O)Nc3cccc(F)c3)[nH]c2cc1Br`: the inhibition was 23.9% (inactive). For `CCN(CCCNC(=O)CCn1c(=O)[nH]c2ccsc2c1=O)c1ccccc1` the value was 0.795% (inactive); for `Cc1ccnc(NC(=O)C2CCN(S(=O)(=O)c3c(C)c(C)cc(C)c3C)CC2)c1`, 84.8% (active); for `COc1cccc(CNC(=O)c2nnn(CC(=O)Nc3cc(Cl)ccc3C)c2N)c1`, 77.9% (active). Next, `Cc1ccc(CNC(=O)CCCNC(=O)c2ccc(Cl)cc2)n1C`: 22.5% (inactive); `Cc1cc(=O)oc2cc(OCCC[n+]3ccccc3)ccc12`: -31% (inactive); `COc1ccc(N(C(=O)c2snc(C(N)=O)c2N)C(C(=O)NC2CCCC2)c2ccc(C)o2)c(OC)c1` (stereo unspecified): 8.7% (inactive).

As to `COC(=O)C(C(=O)Nc1cccc(C)n1)C1CCCCCC1` (stereo unspecified), the inhibition is 10.4% (inactive).

In the case of `Cc1ccc(-c2ccc(=O)n(CC(=O)NCCCN3CCCCC3)n2)cc1`, the inhibition is 2.15% (inactive).

Regarding `CC1C(=O)NC(=O)C1c1ccccc1` (stereo unspecified), the inhibition is 10.9% (inactive).

As to `COc1ccccc1-c1sc2ccccc2c1-c1ccc(C(C)=O)cc1`, the inhibition is 7.74% (inactive). Next, `Cc1ccc(/C=N/NC(=O)C2=NNC(c3ccccc3)(c3ccccc3)C2)c(O)c1`: 42.2% (inactive). Take `Oc1ccccc1CN1CCN(C(c2ccccc2)c2ccccc2)CC1`: the inhibition was 19.1% (inactive). Next, `CCN1C(=O)[C@H]2[C@@H](c3ccc(-c4ccc(F)cc4)cc3)N[C@@](Cc3ccccc3)(C(=O)OC)[C@H]2C1=O`: 48% (inactive); `N/C(=N\OC(=O)N1c2ccccc2Sc2ccccc21)c1ccc(Br)cc1`: 53.2% (active); `COc1ccc(CN2C(=O)CC(Cc3ccc(C)cc3)C2=O)cc1OC` (stereo unspecified): 5.73% (inactive). `CCOCc1nnc(NC(=O)CCC2CCCCC2)s1`: the inhibition was 15.7% (inactive).

With `CCOC(=O)C1CSC(CC(=O)Nc2ccc(OCC)cc2)C(=O)N1` (stereo unspecified), the inhibition is 9.79% (inactive). Next, `Cc1ccc(NNC(=O)C2CCC2)cc1C`: -2.12% (inactive). In the case of `O=C(COC(=O)c1ccncc1)Nc1ccc2c(c1)OCO2`, the inhibition was -1.34% (inactive). Consider `COc1ccc(Cc2nnc(N/N=C/c3ccccc3O)[nH]c2=O)cc1OC`, for which the inhibition is 66.5% (active). Turning to `C=CCn1c2ccccc2c2nnc(SCc3[nH]c(=O)[nH]c3C(=O)CCCCC(=O)OCC)nc21`, the inhibition was 26.8% (inactive). In the case of `COCc1nnc(NC(=O)c2ccc3c(c2)OCO3)s1`, the inhibition is -40.4% (inactive). As for `COC(=O)Cn1cc(/C=C/[N+](=O)[O-])c2ccccc21`, the inhibition was 23.4% (inactive).

For the molecule `CC1(C)NC(=O)N(CCCCSc2ccc(Cl)cc2)C1=O`, the inhibition is 5.07% (inactive). For the molecule `Cc1ccc(S(=O)(=O)NCC(=O)N(CC(=O)NC2CCCCC2)Cc2ccco2)cc1`, the inhibition is -4.29% (inactive). For the molecule `CCc1nc(C)cn1S(=O)(=O)c1cc([N+](=O)[O-])ccc1Cl`, the inhibition was 66.2% (active). `Cc1ccc(C(=O)NNC(=O)c2cc3cc4ccccc4nc3s2)cc1`: the inhibition was 55.3% (active). For `O=C(NC1C2CC3CC(C2)CC1C3)c1ccc(N2CCNCC2)c([N+](=O)[O-])c1` (stereo unspecified) the value was 34.8% (inactive); for `Cc1ccc(C(=O)/C=C/c2c(C)nn(-c3ccccc3)c2Cl)cc1`, 7.37% (inactive). Next, `CC(C)Oc1ccc(S(=O)(=O)N2CCOCC2)cc1NC(=O)C1CCCC1`: -52.3% (inactive).

On to `Cn1nccc1C(=O)NC1CCCc2c1cnn2-c1ccccc1F` (stereo unspecified), for which the inhibition is -1.1% (inactive). For the molecule `CC1=C(C)CC(C(=O)NNC(=O)c2ccccc2O)C(C(=O)O)C1` (stereo unspecified), the inhibition was 60.5% (active).

For the molecule `Cc1ccc(C(=O)N/C(=C/c2ccc(-c3cccc([N+](=O)[O-])c3)o2)C(=O)NCCCN(C)C)cc1`, the inhibition is 78.3% (active).

For `CC(C)C[C@H](CO)Nc1nc(N(C)c2cccc(Cl)c2)c2ncn(C(C)C)c2n1`, the inhibition is 22.9% (inactive). `COc1ccccc1N1CCN(C(=O)c2c(-c3c(Cl)cccc3Cl)noc2C)CC1`: the inhibition is 15.5% (inactive). Consider `CCc1[nH]nc(C(=O)N2CCCC(CNS(=O)(=O)c3cccs3)C2)c1C` (stereo unspecified), for which the inhibition is 7.22% (inactive). In the case of `COCCCNC(=S)NC(=O)c1ccccc1`, the inhibition was -18.2% (inactive). Regarding `Cc1ccc(-c2csc(NC(=O)Cn3[nH]c(=O)c4ccccc4c3=O)n2)cc1`, the inhibition is 31.2% (inactive). For `OCCCNc1nccc(-c2cc(Nc3cccc(Cl)c3)ncn2)n1` the value was 100% (active). Next, `O=C(CN1C(=O)C2C3CCC(C3)C2C1=O)Oc1ccc2ccccc2c1` (stereo unspecified): 12% (inactive); `Cc1ccc(CN2CCN(/N=C/c3cccnc3)CC2)c(C)c1`: -1.63% (inactive).
